ClpP mod: qHTS Assay for Activators of ClpP; AID 651965, 2013; Potency, µM (top dose mostly 57.5 µM); actives 1.9% (n = 340,000); purified B. subtilis ClpP, FRET peptide cleavage, 20 min; active = well fitted falling curve with a large enough effect; inconclusive = small, poorly fitted or top-dose-only effect; inactive = no such curve, though single readings can be large or run the other way; note: the source files actives as falling curves though it sought activators and does not explain the sign; nearly all actives have a fitted effect of over 65% in size
Target sequence (P80244 whole entry, looked up): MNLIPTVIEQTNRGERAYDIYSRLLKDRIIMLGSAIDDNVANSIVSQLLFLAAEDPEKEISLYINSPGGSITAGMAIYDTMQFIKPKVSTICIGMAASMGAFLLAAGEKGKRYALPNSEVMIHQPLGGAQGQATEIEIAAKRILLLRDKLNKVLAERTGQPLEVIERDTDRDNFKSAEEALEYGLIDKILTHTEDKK
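Purified B. subtilis ClpP, 10 microg/mL final in Tris/HCl pH8 with KCl, BSA, glycerol and Tween-20, cleaved an Abz/nitrotyrosine-quenched decapeptide. Fluorescence (ex 320, em 430) was read at 0 and 20 min at room temperature. Delta was normalized to 5.8 microM ADEP and DMSO/no-enzyme controls.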
GLP-1R inv ag: acts as inverse agonist at human GLP-1 receptor; P43220; HEK293 GLP-1R CRE-luciferase, luminescence, 24 h; GLP-1R form is constitutively active; Potency, µM (highest dose often 38.3 µM), actives largely listed as inhibitors; actives 1.6% (n = 410,000); note: nearly all actives have a fitted effect of over 55% in size
Target sequence (P43220 whole entry, looked up): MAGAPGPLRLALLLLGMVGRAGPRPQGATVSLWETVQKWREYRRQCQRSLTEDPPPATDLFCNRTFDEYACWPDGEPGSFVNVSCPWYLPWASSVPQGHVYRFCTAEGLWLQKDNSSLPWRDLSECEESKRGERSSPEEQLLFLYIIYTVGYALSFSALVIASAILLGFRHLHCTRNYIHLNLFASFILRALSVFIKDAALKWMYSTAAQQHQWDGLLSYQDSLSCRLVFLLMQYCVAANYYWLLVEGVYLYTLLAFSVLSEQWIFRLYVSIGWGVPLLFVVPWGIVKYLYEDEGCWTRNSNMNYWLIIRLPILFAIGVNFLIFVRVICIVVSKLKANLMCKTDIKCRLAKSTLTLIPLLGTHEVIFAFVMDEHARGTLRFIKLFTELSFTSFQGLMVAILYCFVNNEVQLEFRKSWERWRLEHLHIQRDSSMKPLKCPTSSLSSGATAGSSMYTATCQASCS
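Readout was luciferase luminescence, measured 12 min after detection reagent at room temperature. Beforehand, GLP-1R reporter HEK293 cells had sat 12 h, then received compounds for 24 hr at 37 deg C.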
GLP-1R agonist: activates the human GLP-1 receptor; P43220; actives 0.007% (n = 380,000); HEK293 GLP-1R CRE-luciferase, luminescence, 4-6 h; cells express a hypersensitive GLP-1R form; Potency, µM (highest dose often 45.6 µM), hits mostly activators
HEK293 tox: cytotoxicity counter-screen for GLP-1 receptor inverse agonists | HEK293 cAMP-luciferase reporter cells, luminescence, 24 h | Potency, µM (titrated, usually from 38.3 µM), usual class: inhibitors | actives 0.13% (n = 410,000) | AID 624418;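 note: loss of luciferase light is scored as toxicity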
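Cells in DMEM/10% Nu serum/1% pen-strep, 1536-well format. Pre-incubated 12 h, dosed with 23 nL compound, incubated a further 24 h. Luciferase detection, 12 min at room temp, luminescence.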
Hits are given with their value; – = inactive; ? = inconclusive; · = no result given. A selection: hits, their analogues and other compounds. The true share with any hit is near 3.2%. Unless noted, calls come from the whole dose curve; as a rule, active = well fitted curve in the direction sought with a large enough effect; inconclusive = small, poorly fitted or top-dose-only effect, or another doubt; inactive = no such curve, though single readings can be large; an effect the other way counts as inactive or inconclusive.

SMILES	ClpP mod	GLP-1R inv ag	GLP-1R agonist	HEK293 tox
Cc1c(Cl)cccc1NC(=S)N(Cc1cccnc1)Cc1ccccc1Cl	–	11.2µM	–	–
CCCC(=O)NCCc1nc2ccccc2n1Cc1c(F)cccc1Cl	–	–	–	–
Cc1cc(-c2cc(-c3ccc(Cl)cc3)on2)nc(NC2CCCC2)n1	25µM	–	–	–
O=C(c1cc(-c2ccc(Br)cc2)nc2ccccc12)N1CCN(c2ccccc2O)CC1	·	2.51µM	–	?
O=C(Nc1ccc(Br)cc1F)c1sccc1-n1cccc1	–	?	–	–
Cc1cccc(C)c1N1CCN(C(=O)c2ccc3c(c2)OCO3)CC1	–	10µM	–	–
Cc1cccc(NC(=S)NC(C)(C)CC(C)(C)C)c1	·	10µM	–	?
CC(=O)Nc1ccc(C(=O)CS(=O)(=O)c2ccc(C)cc2)cc1	–	–	–	–
Cn1nc([N+](=O)[O-])nc1Sc1nnc(-c2ccccc2)o1	–	5.6µM	–	?
Cc1ccc(CN(Cc2ccco2)C(=O)COc2c(C)cc(C)cc2C)cc1	–	2.82µM	·	–
Nc1c(C(=O)NC2CC2)c2nc3ccccc3nc2n1-c1ccc2c(c1)OCO2	32µM	–	–	–
Cn1c(=O)[nH]c(=O)c2c1nc(Br)n2CCC(=O)c1ccccc1	28.2µM	–	–	–
C=CCn1c(CCC(=O)O)ccc1-c1ccccc1	28µM	–	–	–
Cn1c(=O)c2c(n3cnnc13)-c1ccccc1CC21CCCC1	–	–	–	–
Oc1cc2cc(CCN3CCN(c4nsc5ccccc45)CC3)c(Cl)cc2[nH]1	·	·	–	·
c1ccc(-c2nc(-c3ccccn3)no2)cc1	–	–	–	–
Cc1ccccc1N=C(NOCc1ccc(Cl)cc1Cl)c1nonc1N	–	–	–	–
Cc1[nH]c2ccccc2c1C1=NNC(=Nc2ccc(F)cc2)SC1	–	11µM	–	?
CC(C)c1ccc(NC(=S)NN(c2ccccc2)c2ccccc2)cc1	–	5.62µM	–	?
CSc1nnc2c(n1)OC(c1cccc(O)c1Cl)Nc1ccccc1-2 (stereo not drawn)	–	–	·	–
CCC(=O)N1CCN(c2ccc(NC(=O)c3ccc([N+](=O)[O-])o3)cc2Cl)CC1	·	–	–	?
Cc1nc2scc(C)n2c(=O)c1S(=O)(=O)Nc1cccc(O)c1	–	–	·	–
OC(CN1C2=NCCCN2c2ccccc21)c1ccc(Cl)cc1 (stereo not drawn)	–	?	–	–
Cc1c(NC(=O)COC(=O)c2ccccc2Cl)c(=O)n(-c2ccccc2)n1C	·	–	–	–
Cc1ccc(C(=O)Nc2ccc3oc(-c4cccnc4)nc3c2)c(Cl)c1	?	–	·	–
SMILES	ClpP mod	GLP-1R inv ag	GLP-1R agonist	HEK293 tox
O=C(COc1ccccc1)Nc1ccccc1N1CCCCC1	–	11µM	–	–
O=C(Nc1nnc(Cc2ccccc2)s1)c1ccccc1	·	–	–	–
COc1ccc(C(=O)Nc2ccc(-c3cc4ccccc4oc3=O)c(C)c2)cc1OC	–	–	·	–
CCOC(=O)c1ccc(N2C(=O)c3[nH]nc(-c4ccc(C)cc4)c3C2c2ccc(O)cc2)cc1 (stereo not drawn)	–	?	–	?
O=C(Nc1nc2ccc(SC(F)F)cc2s1)c1ccc(NS(=O)(=O)c2ccc(F)c(F)c2)cc1	32µM	?	–	–
CN(CC(=O)Nc1cccc(Cl)c1)S(=O)(=O)/C=C/c1ccccc1	–	10µM	–	–
COc1cccc(CNC(=O)Cn2c(=O)oc3cc(S(=O)(=O)N4CCCCCC4)ccc32)c1	–	?	·	–
Cc1ccc(NC(=O)Cn2c(-c3ccc4c(c3)OCO4)cn(-c3ccccc3)c2=O)cc1C	28µM	–	·	–
CCOC(=O)c1c(-c2ccccc2Cl)cn2ccccc12	25µM	–	–	–
Cc1nc2scc(C)n2c(=O)c1S(=O)(=O)Nc1cccc(C(F)(F)F)c1	?	11µM	·	–
COc1ccccc1N1CCN(S(=O)(=O)CCNC(=O)C(c2ccccc2)c2ccccc2)CC1	–	?	·	–
COc1cccc(NC(=O)CN(C)S(=O)(=O)/C=C/c2ccccc2)c1	–	?	–	–
O=C(Nc1ccccc1N1CCCC1)c1ccco1	–	–	–	–
CC1(CCc2ccc3c(c2)OCO3)NC(=O)c2ccccc2N1 (stereo not drawn)	28µM	–	–	–
O=C(NCC(=O)N1CCN(C(c2ccccc2)c2ccccc2)CC1)c1ccccc1F	·	8.91µM	–	–
O=C(CSc1ncccn1)N1CCCc2ccccc21	·	–	–	–
NC(Cc1ccccc1)c1csc(NC(=O)Nc2ccccc2Oc2ccccc2)n1 (stereo not drawn)	–	?	–	–
O=C(c1cc(-c2cccs2)nc2ccccc12)N1CCN(c2ccccc2)CC1	·	?	–	?
CC(C)CN(CC(C)C)C(=S)NC1CCCCC1	–	?	–	10µM
COc1cccc2c(=O)cc(C)n(CC(=O)Nc3ccccc3C)c12	13µM	–	–	–
CC1(C)Cc2c(cnn2-c2ccc(F)cc2)C(NC(=O)CCN2CCCCO2)C1 (stereo not drawn)	25µM	–	–	–
O=C1C2C3C=CC(C3)C2C(=O)N1CCN1CCN(S(=O)(=O)/C=C/c2ccccc2)CC1 (stereo not drawn)	·	–	–	–
O=C(NCCCc1ccccc1)c1nn(-c2ccccc2)nc1CO	–	–	·	–
CC1CCCC(NC(=O)c2ccc3c(=O)n(CC4CCCO4)c(=O)[nH]c3c2)C1C (stereo not drawn)	25.1µM	–	–	–
CCOC(=O)c1sc(NC(=O)CCN2CCN(C)CC2)c(C(=O)OCC)c1C	–	–	–	–
SMILES	ClpP mod	GLP-1R inv ag	GLP-1R agonist	HEK293 tox
O=C(CCCSc1nc(-c2ccco2)cc(C(F)(F)F)n1)Nc1ccc2c(c1)OCO2	–	10µM	–	–
CCn1cc(/C=N/NS(=O)(=O)c2ccc(OC)cc2)c(C)n1	31.6µM	–	–	–
Cc1ccc(C)c(Nc2nnc(-c3ccc(C)c(S(=O)(=O)NCC4CCCO4)c3)c3ccccc23)c1 (stereo not drawn)	–	11µM	·	–
CN(C)c1ccc(-c2nc(-c3cccs3)c(-c3cccs3)[nH]2)cc1	11µM	?	·	–
COc1ccc2cc(C#N)c(SCC(=O)NNC(=O)Cc3ccccc3)nc2c1	?	–	–	–
Oc1ccccc1-c1nc(-c2cccs2)c(-c2cccs2)[nH]1	14µM	?	·	–
COc1ccc2c(CN(C)c3ccccc3)cc(=O)oc2c1	22.4µM	?	–	–
O=C(CN1c2ccccc2Sc2ccccc21)NNC(=S)Nc1ccc(Cl)cc1	25µM	–	–	–
CC(=O)c1ccc(NC(=O)Cn2cc(S(=O)(=O)Cc3cccc(Cl)c3)c3ccccc32)cc1	–	10µM	·	?
O=C1c2ccccc2NC(c2ccccc2OCc2ccccc2)N1Cc1ccco1 (stereo not drawn)	–	·	·	·
COc1cc2c(cc1OC)C1=NC(=O)CN1C(SCc1ccc(C)cc1)=N2	20µM	–	–	–

Compound activity: PubChem, National Center for Advancing Translational Sciences (NCATS)
